From PubChem BioAssay AID1362 (SRMLSC, 2008)
Screen size: about 190,000 compounds; about 4,000 (2.1%) were called active. Cut-off read from the data, not from the text of the source: active = inhibition above about 58%; inactive = the rest, inconclusive results apart; tested in S. cerevisiae. Many of the other results were omitted from the sample, so actives are more common in it than they were.

Assay: growth inhibition of WT strain, primary screen, mitochondrial fusion inhibitor project, WT and mutant strains, chemical genetic (AID 1362)
Conditions: mitochondrial fusion phenotypic screen, at 10 µM
[1] = WT strain, growth inhibition, stronger effect = higher value

## Cc1ccc(OCC(=O)N/N=C\c2ccco2)c(C)c1
[1]
  inhibition: 8.35% (inactive)
Mutant strain inhibition
  inhibition: 16.3%

## CC(=O)Nc1nc2ccccc2n1Cc1ccc(C)cc1
[1]
  inhibition: 15.3% (inactive)
Mutant strain inhibition
  inhibition: 15.5%

## Cc1cc(C)c(C#N)c(SCC(=O)Nc2ccccc2)n1
[1]
  inhibition: 9.11% (inactive)
Mutant strain inhibition
  inhibition: -9.66%

## CCOC(=O)C1CCN(c2ncnc3c2c(-c2ccccc2)cn3-c2ccc(C)cc2)CC1
[1]
  inhibition: 14.7% (inactive)
Mutant strain inhibition
  inhibition: 15.5%

## CN1CCNC(=O)C1CC(=O)NCCC1=CCCCC1 (stereo not given)
[1]
  inhibition: 13.1% (inactive)
Mutant strain inhibition
  inhibition: 9.2%

## Cc1nnc(SCc2cccc(Cl)c2)n(N)c1=O
[1]
  inhibition: -3.17% (inactive)
Mutant strain inhibition
  inhibition: -5.61%

## CC(C)C(=O)NCc1cc(-c2ccc(Cl)cc2)no1
[1]
  inhibition: 1.64% (inactive)
Mutant strain inhibition
  inhibition: -1.57%

## COCCC(=O)Nc1ccc2c(c1)CN(C(=O)CCOC)CC2
[1]
  inhibition: -15.9% (inactive)
Mutant strain inhibition
  inhibition: -11.2%

## COc1ccc(OC)c(C(=O)c2coc3ccc(O)c(CN4CCOCC4)c23)c1
[1]
  inhibition: 7.31% (inactive)
Mutant strain inhibition
  inhibition: -1.21%

## Cc1cccc(NC(=S)NCc2ccc3[nH]c4c(c3c2)CCCC4)c1
[1]
  inhibition: 75.3% (active)
Mutant strain inhibition
  inhibition: 51.7%

## Cc1cc(C)n2nc(SCC(=O)NC(=O)NCc3ccco3)nc2n1
[1]
  inhibition: 8.54% (inactive)
Mutant strain inhibition
  inhibition: 10.4%

## S=c1[nH]nc(-c2ccccc2)n1/N=C/c1c[nH]c2ccccc12
[1]
  inhibition: 1.16% (inactive)
Mutant strain inhibition
  inhibition: 0%

## CCN(CC)CCNc1nc(-c2ccc(OC(F)F)cc2)c(C)s1
[1]
  inhibition: 14.9% (inactive)
Mutant strain inhibition
  inhibition: -3.63%

## COC(=O)N/N=C/c1cn(CCCOc2ccc(C)cc2)c2ccccc12
[1]
  inhibition: 2.1% (inactive)
Mutant strain inhibition
  inhibition: -14.3%

## C/C(=N/Nc1ccc(Cl)cc1)c1cnnc(-c2ccccc2)n1
[1]
  inhibition: 9.51% (inactive)
Mutant strain inhibition
  inhibition: 20.8%

## O=C(COC(=O)Cc1ccc(Br)cc1)Nc1c(F)c(F)c(F)c(F)c1F
[1]
  inhibition: 19.9% (inactive)
Mutant strain inhibition
  inhibition: 7.41%

## Cc1csc(Nc2ccc(Cl)cc2)[n+]1-c1ccc(Cl)cc1
[1]
  inhibition: 78.4% (active)
Mutant strain inhibition
  inhibition: 70%

## O=C(CCn1c(=S)[nH]c2ccccc2c1=O)NCCCN1CCCC1=O
[1]
  inhibition: -5% (inactive)
Mutant strain inhibition
  inhibition: -5.53%

## COc1cc(C(=O)NCc2ccc(-n3cccc3)cc2)cc(OC)c1OC
[1]
  inhibition: 4.37% (inactive)
Mutant strain inhibition
  inhibition: -13.6%

## Cc1ccc(NC(=S)N(CCCN2CCC(C)CC2)Cc2ccco2)cc1
[1]
  inhibition: 2.89% (inactive)
Mutant strain inhibition
  inhibition: 13.6%

## CCc1nc(C)ccc1OCC(=O)N(CC)CC
[1]
  inhibition: -20.5% (inactive)
Mutant strain inhibition
  inhibition: -10.4%

## CCNC(=S)NNC(=O)C1CCN(Cc2ccccc2)CC1
[1]
  inhibition: 2.38% (inactive)
Mutant strain inhibition
  inhibition: -10.7%

## Cn1cccc1C(C#N)c1ccccc1C#N (stereo not given)
[1]
  inhibition: -2.23% (inactive)
Mutant strain inhibition
  inhibition: -5.92%

## C/C(=N\NC(=S)NC(C)C)c1ccc(C(C)(C)C)cc1
[1]
  inhibition: 70.2% (active)
Mutant strain inhibition
  inhibition: 59%

## COc1ccc(N2CCN(c3ccc([N+](=O)[O-])nc3)CC2)cc1
[1]
  inhibition: 15.8% (inactive)
Mutant strain inhibition
  inhibition: 8.11%

## CC(C(=O)N=Nc1c(O)n(C)c2ccc(Br)cc12)n1cnc2ccccc2c1=O (stereo not given)
[1]
  inhibition: 17.8% (inactive)
Mutant strain inhibition
  inhibition: 30.6%

## CCOC(=O)Cc1csc(SCC(=O)NC(C)C23CC4CC(CC(C4)C2)C3)n1 (stereo not given)
[1]
  inhibition: 59.2% (active)
Mutant strain inhibition
  inhibition: 26.1%

## CCn1c(N)c(Br)c(=O)[nH]c1=O
[1]
  inhibition: -1.38% (inactive)
Mutant strain inhibition
  inhibition: 6.81%

## COc1ccc(F)cc1C(=O)C1CCCN(C(=O)CCc2ccccn2)C1 (stereo not given)
[1]
  inhibition: 15.2% (inactive)
Mutant strain inhibition
  inhibition: -2.96%

## O=C(COc1ccc(Cl)cc1)N1CCN(c2cccc(C(F)(F)F)c2)CC1
[1]
  inhibition: 59.2% (active)
Mutant strain inhibition
  inhibition: 27.3%

## CCCSc1nc(NCc2ccco2)c2c3c(sc2n1)COC(C)(CC)C3 (stereo not given)
[1]
  inhibition: 58.6% (active)
Mutant strain inhibition
  inhibition: 41.2%

## NC(=O)c1ccccc1N(Cc1ccccc1)S(=O)(=O)c1ccccc1
[1]
  inhibition: -1.27% (inactive)
Mutant strain inhibition
  inhibition: 17.1%

## C=CCN(CC=C)C(=O)COC(=O)c1n[nH]c2ccccc12
[1]
  inhibition: 3.05% (inactive)
Mutant strain inhibition
  inhibition: 3.34%

## COC(=O)C1=C(Nc2ccc(OC)cc2)C=C(C)C(C(=O)OC)C1c1ccc(C)cc1 (stereo not given)
[1]
  inhibition: 11.5% (inactive)
Mutant strain inhibition
  inhibition: 5.72%

## CCOc1cccc(/C=N/N2C(=O)CSC2=S)c1O
[1]
  inhibition: -2% (inactive)
Mutant strain inhibition
  inhibition: 11.3%

## O=C(CSc1ccc(-c2ccccc2)nn1)NCC1CCCO1 (stereo not given)
[1]
  inhibition: -2.54% (inactive)
Mutant strain inhibition
  inhibition: 0.5%

## COc1ccc(-c2cc(-c3ccc(N)cc3)nc(N)c2C#N)cc1OC
[1]
  inhibition: 42.1% (inactive)
Mutant strain inhibition
  inhibition: -0.07%

## Cc1nc(-c2ccc(Cl)cc2)sc1C(=O)CBr
[1]
  inhibition: 29.8% (inactive)
Mutant strain inhibition
  inhibition: 16%

## CCN(c1ccc2c(c1)OCO2)S(=O)(=O)c1cc(Br)cc2c1N(C(=O)C1CC1)CC2
[1]
  inhibition: 82.3% (active)
Mutant strain inhibition
  inhibition: 13.7%

## CNC(=O)CN1C(=O)c2ccccc2S1(=O)=O
[1]
  inhibition: 12.2% (inactive)
Mutant strain inhibition
  inhibition: -7.85%

## CC(CN1CCOCC1)c1ccccc1 (stereo not given)
[1]
  inhibition: -5.68% (inactive)
Mutant strain inhibition
  inhibition: 13.1%

## Cc1ccccc1NC(=O)c1ccccc1
[1]
  inhibition: -1% (inactive)
Mutant strain inhibition
  inhibition: -29.4%

## CC(Oc1ccc2ccccc2c1)C(=O)NNC(=S)NC(=O)c1ccco1 (stereo not given)
[1]
  inhibition: 86.5% (active)
Mutant strain inhibition
  inhibition: 80.5%

## CCc1ccccc1N1C(=O)C2C3CC(=O)C(c4ccccc43)C2C1=O (stereo not given)
[1]
  inhibition: 5.26% (inactive)
Mutant strain inhibition
  inhibition: 3.48%

## CCN=C1SC(CC(=O)Nc2ccc(C)cc2)C(=O)N1CC (stereo not given)
[1]
  inhibition: -14.8% (inactive)
Mutant strain inhibition
  inhibition: 6.26%

## O=C(NCc1ccc(Cl)cc1)NCc1ccc(Cl)cc1
[1]
  inhibition: 4.16% (inactive)
Mutant strain inhibition
  inhibition: 4.87%

## CCN(CC)CC(=O)Nc1sc2c(c1C(=O)c1ccccc1C)CCC2
[1]
  inhibition: 56.7% (inactive)
Mutant strain inhibition
  inhibition: 9.28%

## Cc1nnc(CN(C)Cc2cn[nH]c2-c2ccc(-c3ccccc3)cc2)o1
[1]
  inhibition: 6.53% (inactive)
Mutant strain inhibition
  inhibition: -1.49%

## CC(C)Cn1c(N)c(C(=O)NCc2cccs2)c2nc3ccccc3nc21
[1]
  inhibition: 3.94% (inactive)
Mutant strain inhibition
  inhibition: 7%

## C=CCn1c(CCc2ccc(OC(C)C)cc2)n[nH]c1=S
[1]
  inhibition: -7.58% (inactive)
Mutant strain inhibition
  inhibition: -5.68%

## CC(C)CCn1c(CN(C)Cc2ccccc2)nc2c1c(=O)n(C)c(=O)n2C
[1]
  inhibition: 1.88% (inactive)
Mutant strain inhibition
  inhibition: 1.47%

## O=c1[nH]n(-c2cccc(Cl)c2)c2ncccc12
[1]
  inhibition: 3.71% (inactive)
Mutant strain inhibition
  inhibition: 33.7%

## COc1cccc(-c2nc3cc(C)ccc3o2)c1
[1]
  inhibition: 26.9% (inactive)
Mutant strain inhibition
  inhibition: 17.7%

## Cc1cc(OCCOc2cccc3cccnc23)c(C)cc1Cl
[1]
  inhibition: 14.6% (inactive)
Mutant strain inhibition
  inhibition: 20.4%

## Fc1ccccc1C(c1nnnn1Cc1ccc2c(c1)OCO2)N1CCN(Cc2ccccc2)CC1 (stereo not given)
[1]
  inhibition: 15.4% (inactive)
Mutant strain inhibition
  inhibition: 18.9%

## CCc1ccc(Oc2nc([N+](=O)[O-])nn2C)cc1
[1]
  inhibition: 3.07% (inactive)
Mutant strain inhibition
  inhibition: 19%

## COc1cc(NS(=O)(=O)c2ccccc2)ccc1-n1nc(C)cc1C
[1]
  inhibition: -33.7% (inactive)
Mutant strain inhibition
  inhibition: 2.02%

## CC(C)(C)Oc1ncc(Br)c(OC(C)(C)C)n1
[1]
  inhibition: 18.5% (inactive)
Mutant strain inhibition
  inhibition: 15.1%

## CCOC(=O)N1CCN(Cc2nc3ccc([N+](=O)[O-])cc3c(=O)n2-c2cccc(OC)c2)CC1
[1]
  inhibition: -16.2% (inactive)
Mutant strain inhibition
  inhibition: 2.45%

## Cc1cc(-c2nnc(CCC(=O)NC(c3ccccc3)c3ccccc3)o2)no1
[1]
  inhibition: 7.01% (inactive)
Mutant strain inhibition
  inhibition: 6.86%

## Cc1ccc(NC(=O)NNC(=O)c2sccc2-n2cccc2)cc1
[1]
  inhibition: -13.1% (inactive)
Mutant strain inhibition
  inhibition: -0.19%

## COc1ccc(C2CC(c3cccs3)=NN2c2ccc(F)cc2)cc1OC (stereo not given)
[1]
  inhibition: 30.3% (inactive)
Mutant strain inhibition
  inhibition: 11.7%

## COc1ccc(OC)c2c(N)c(C#N)c(C(F)(F)C(F)(F)F)nc12
[1]
  inhibition: 61.3% (active)
Mutant strain inhibition
  inhibition: -8.43%

## COc1cccc2sc(N(CCCN(C)C)C(=O)C(c3ccccc3)c3ccccc3)nc12
[1]
  inhibition: 96.8% (active)
Mutant strain inhibition
  inhibition: 88.8%

## CCCCCNC(=O)c1cccnc1SCC(=O)Nc1ccccc1OC
[1]
  inhibition: -6.44% (inactive)
Mutant strain inhibition
  inhibition: -24%

## CCOc1ccc(C2c3[nH]c4ccccc4c3CCN2Cc2cn(CC)nc2C)cc1 (stereo not given)
[1]
  inhibition: 36% (inactive)
Mutant strain inhibition
  inhibition: 39.9%

## COc1cc(NC(=S)NCCSc2ccc(C)cc2)cc(OC)c1
[1]
  inhibition: 71.4% (active)
Mutant strain inhibition
  inhibition: 51.4%

## Cc1cccc(C)c1NC(=O)C1(C)c2cccc[n+]2CC(=O)N1Cc1cccs1 (stereo not given)
[1]
  inhibition: -7.87% (inactive)
Mutant strain inhibition
  inhibition: 0.75%

## COc1ccccc1CCNC(=O)CSc1nnc2ccc(-c3cccnc3)nn12
[1]
  inhibition: -7.72% (inactive)
Mutant strain inhibition
  inhibition: 2.87%

## O=[N+]([O-])c1ccc(Oc2ccc(F)cc2Br)c2ccncc12
[1]
  inhibition: 68.7% (active)
Mutant strain inhibition
  inhibition: 58.1%

## Cc1ccc(NC(=O)C(=O)NCC2CCN(C(=O)c3cccc([N+](=O)[O-])c3)CC2)cc1
[1]
  inhibition: 2.01% (inactive)
Mutant strain inhibition
  inhibition: -12.9%

## CCc1ccc(-c2nn(-c3ccccc3)cc2CSC(=N)N)cc1
[1]
  inhibition: 90.2% (active)
Mutant strain inhibition
  inhibition: 35.6%

## Cc1ccc(N(CC(=O)Nc2cccc(N(C)S(C)(=O)=O)c2)S(C)(=O)=O)cc1
[1]
  inhibition: 0.56% (inactive)
Mutant strain inhibition
  inhibition: -23%

## S=C(NCc1ccc(Cl)cc1)NC1CCCCC1
[1]
  inhibition: 68% (active)
Mutant strain inhibition
  inhibition: 50.3%

## Cc1ccc2c(c1)C1CN(C)CCC1N2C(=S)Nc1ccc(OC(F)F)cc1 (stereo not given)
[1]
  inhibition: 17.8% (inactive)
Mutant strain inhibition
  inhibition: 8.65%

## O=C(NCCc1c[nH]c2ccccc12)c1cc2ccccc2oc1=O
[1]
  inhibition: 15.8% (inactive)
Mutant strain inhibition
  inhibition: -4.03%

## Cc1nnnn1/C(=C\c1ccccc1)C(=O)OCC(=O)N1CC2(C)CC1CC(C)(C)C2 (stereo not given)
[1]
  inhibition: 60.3% (active)
Mutant strain inhibition
  inhibition: 11.4%

## COC(=O)C1=C(C)N(c2ccc(Br)cc2)C(=O)/C1=C\c1ccco1
[1]
  inhibition: 13.1% (inactive)
Mutant strain inhibition
  inhibition: 8.54%

## CC(=O)c1ccc(NC(=O)C(C)NCc2ccc(Cl)cc2)cc1 (stereo not given)
[1]
  inhibition: 26.3% (inactive)
Mutant strain inhibition
  inhibition: -21.6%

## CCOc1cc(CNn2c(C)nnc2SCC(=O)NC(C)(C)C)ccc1OCC(=O)NC(C)(C)C
[1]
  inhibition: -19.6% (inactive)
Mutant strain inhibition
  inhibition: 0.2%

## C/C(=N\NC(=S)NC1CCCCC1)c1ccc(C)o1
[1]
  inhibition: 76.5% (active)
Mutant strain inhibition
  inhibition: 64.5%

## O=C(/C=C/c1ccccc1)c1ccccc1O
[1]
  inhibition: 12.3% (inactive)
Mutant strain inhibition
  inhibition: 8.14%

## CCOC(=O)/C(=C\c1ccc([N+](=O)[O-])cc1)C(=O)c1cc(C(C)=O)c(Nc2ccccc2)s1
[1]
  inhibition: 84.2% (active)
Mutant strain inhibition
  inhibition: 50.2%

## O=C(O)C1CC=CCC1C(=O)Nc1ccccc1C(=O)N1CCN(c2ccccc2)CC1 (stereo not given)
[1]
  inhibition: -12.3% (inactive)
Mutant strain inhibition
  inhibition: -3.47%

## COc1ccc(Br)cc1/C=N/NC(=O)c1cccc(S(=O)(=O)N2CCOCC2)c1
[1]
  inhibition: 1.71% (inactive)
Mutant strain inhibition
  inhibition: -16.2%
